# Assay results reported in PubChem BioAssay (Tox21).
# Results filed as inconclusive are left out. A call without a number means that no potency is given here. Unmarked numbers belong to inactive results. Calls of active or inactive are those of the source. Unless noted, calls come from the whole dose curve; as a rule, active = well fitted curve in the direction sought with a large enough effect in the repeat runs; inconclusive = weak or mixed curves; inactive = no such curve, though single readings can be large; an effect the other way counts as inactive or inconclusive.
# Tests used:
# [1] = qHTS assay to identify small molecule agonists of the AP-1 signaling pathway - cell viability counter screen (AID 1159525; calls by dose curve; note: nearly all actives have a fitted effect of over 55% in size; note: potency is the fitted concentration of half-maximal effect)
# Outline: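 Same-well cytotoxicity counter screen of the Tox21 10K library in ME-180 cells. The readout is ATP-dependent luminescence after 5 h compound treatment. Data are normalised to DMSO and tetra n-octyl ammonium bromide controls.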
# [2] = molecular target: Luciferin 4-monooxygenase (Photinus pyralis) (UniProt P08659); assay: qHTS assay to identify small molecule inhibitors of firefly luciferase (AID 1224835); note: series mostly up to about 120 µM; nearly all actives have a fitted effect of over 25% in size
# Chain of Luciferin 4-monooxygenase (Photinus pyralis) (P08659 whole entry, looked up): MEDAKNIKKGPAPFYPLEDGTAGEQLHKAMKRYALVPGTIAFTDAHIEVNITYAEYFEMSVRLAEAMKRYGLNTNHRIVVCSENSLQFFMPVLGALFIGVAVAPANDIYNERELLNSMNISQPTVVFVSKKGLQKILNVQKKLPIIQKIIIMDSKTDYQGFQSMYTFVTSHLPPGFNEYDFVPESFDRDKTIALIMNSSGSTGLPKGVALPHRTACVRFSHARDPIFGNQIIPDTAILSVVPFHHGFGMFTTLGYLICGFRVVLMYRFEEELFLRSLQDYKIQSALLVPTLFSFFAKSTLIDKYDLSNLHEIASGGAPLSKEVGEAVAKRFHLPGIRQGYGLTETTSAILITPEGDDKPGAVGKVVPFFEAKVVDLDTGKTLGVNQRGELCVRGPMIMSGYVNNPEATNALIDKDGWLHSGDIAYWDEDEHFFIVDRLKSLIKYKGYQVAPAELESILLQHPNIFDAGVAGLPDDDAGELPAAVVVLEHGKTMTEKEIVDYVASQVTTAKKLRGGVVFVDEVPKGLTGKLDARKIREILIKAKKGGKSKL
# Outline: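 Biochemical qHTS: compounds run as interplate titrations against purified firefly enzyme, with D-luciferin and ATP each at its KM concentration. Light output recorded by CCD imaging.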
# [3] = qHTS RealTime-Glo MT Cell Viability Assay in HEK293 cells - 32 hour (AID 1224868); note: potency is the fitted concentration of half-maximal effect; nearly all actives have a fitted effect of over 50% in size
# Outline: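 Reads taken at 0, 8, 16, 24, 32 and 40 h from the same wells. HEK293 cells (600/well) carried RealTime-Glo reagents from seeding, with compound added after a 5 h settle at 37 C.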
# [4] = A CellTox Green Cytotoxicity Assay to monitor cytotoxicity in HEK293 cells - 8 hour (AID 1224884); note: nearly all actives have a fitted effect of over 35% in size; note: potency is the fitted concentration of half-maximal effect
# Outline: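 Homogeneous no-lysis format: HEK293 cell suspension mixed with CellTox Green reagent, seeded, incubated 5 h at 37 C/5% CO2, then dosed by pintool with compound in DMSO.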
# [5] = qHTS assay to identify small molecule agonists of the sonic hedgehog signaling (Shh) pathway - cell viability counter screen (AID 1259366); note: nearly all actives have a fitted effect of over 50% in size; note: potency is the fitted concentration of half-maximal effect
# Outline: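 Compounds in DMSO were pin-transferred onto 3T3 Gli1-Luc cells that had settled 4hr; plates then stood 24hr at 37C and 5% CO2. One hour before the end, CellTiter-Fluor was added and fluorescence recorded.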
# [6] = qHTS assay to identify small molecule antagonists of the sonic hedgehog signaling (Shh) pathway - cell viability counter screen (AID 1259367); note: nearly all actives have a fitted effect of over 55% in size; note: potency is the fitted concentration of half-maximal effect
# Outline: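 Tox21 library chemicals were tested on a Gli1-Luc NIH/3T3 clone (2,000 cells/well) stimulated by conditioned medium; viability was quantified as fluorescence from CellTiter-Fluor reagent added at 23 hr.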
# [7] = qHTS assay to identify small molecule antagonists of the TGF-beta/Smad signaling pathway - cell viability counter screen (AID 1346824); note: nearly all actives have a fitted effect of over 50% in size
# Outline: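 SBE-bla HEK 293T cells, incubated overnight, then compound plus 0.25 ng/mL TGF-beta1 (stock added) for 5 hr at 37 C. Viability was read in the same wells by CellTiter-Glo luminescence after 30 min at room temperature.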
# [8] = molecular target: Nuclear receptor subfamily 1 group I member 2 (Homo sapiens) (UniProt O75469); assay: Human pregnane X receptor (PXR) small molecule agonists, qHTS assay (AID 1346982); note: potency is the fitted concentration of half-maximal effect; nearly all actives have a fitted effect of over 35% in size
# Chain of Nuclear receptor subfamily 1 group I member 2 (Homo sapiens) (O75469 whole entry, looked up): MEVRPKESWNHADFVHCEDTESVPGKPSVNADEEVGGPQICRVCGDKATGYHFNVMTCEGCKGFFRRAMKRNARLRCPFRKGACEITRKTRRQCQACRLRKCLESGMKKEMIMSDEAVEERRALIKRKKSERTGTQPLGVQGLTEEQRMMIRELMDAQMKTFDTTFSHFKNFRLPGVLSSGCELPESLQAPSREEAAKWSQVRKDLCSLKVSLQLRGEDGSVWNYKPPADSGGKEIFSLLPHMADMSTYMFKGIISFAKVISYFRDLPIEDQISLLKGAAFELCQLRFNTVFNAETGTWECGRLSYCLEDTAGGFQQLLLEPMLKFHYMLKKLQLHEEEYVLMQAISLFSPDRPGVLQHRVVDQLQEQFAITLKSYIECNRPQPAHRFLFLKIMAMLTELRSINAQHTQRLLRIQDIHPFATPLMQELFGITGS
# Outline: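 After plating in 5% charcoal-stripped FBS and a 5 hr rest, PXR-Luc HepG2 cells received compounds in DMSO. Following 24 hr at 37 C, ONE-Glo was added and light output read.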
# [9] = molecular target: Cytochrome P450 2C19 (Homo sapiens) (UniProt P33261); assay: Cytochrome P450 Family 2 Subfamily C Member 19 (CYP2C19) small molecule antagonists: luciferase reporter qHTS assay (AID 1671197); note: nearly all actives have a fitted effect of over 65% in size; note: potency is the fitted concentration of half-maximal effect
# Chain of Cytochrome P450 2C19 (Homo sapiens) (P33261 whole entry, looked up): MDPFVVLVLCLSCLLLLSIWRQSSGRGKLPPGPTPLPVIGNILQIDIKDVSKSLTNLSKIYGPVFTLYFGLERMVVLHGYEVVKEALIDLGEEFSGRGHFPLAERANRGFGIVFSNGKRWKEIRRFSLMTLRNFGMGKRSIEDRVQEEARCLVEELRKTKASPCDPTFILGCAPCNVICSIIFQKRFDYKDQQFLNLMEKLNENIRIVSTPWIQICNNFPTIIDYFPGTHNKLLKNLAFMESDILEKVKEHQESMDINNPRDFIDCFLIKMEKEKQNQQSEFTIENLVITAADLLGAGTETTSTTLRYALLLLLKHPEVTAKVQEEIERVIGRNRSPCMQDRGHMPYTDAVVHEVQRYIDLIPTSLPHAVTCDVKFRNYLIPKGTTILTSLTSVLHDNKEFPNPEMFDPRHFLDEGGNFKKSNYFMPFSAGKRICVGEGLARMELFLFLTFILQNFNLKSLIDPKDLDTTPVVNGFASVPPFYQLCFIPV
# Outline: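 Quantitative high-throughput screen of the Tox21 library using CYP2C19 with proluciferin substrate. Reaction: NADPH regeneration, 37C, 1 h, after 10 min compound preincubation at room temperature. Readout: luminescence.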
# [10] = molecular target: Cytochrome P450 2C9 (Homo sapiens) (UniProt P11712); assay: Cytochrome P450 Family 2 Subfamily C Member 9 (CYP2C9) small molecule antagonists: luciferase reporter qHTS assay (AID 1671198); note: nearly all actives have a fitted effect of over 50% in size; note: potency is the fitted concentration of half-maximal effect
# Chain of Cytochrome P450 2C9 (Homo sapiens) (P11712 whole entry, looked up): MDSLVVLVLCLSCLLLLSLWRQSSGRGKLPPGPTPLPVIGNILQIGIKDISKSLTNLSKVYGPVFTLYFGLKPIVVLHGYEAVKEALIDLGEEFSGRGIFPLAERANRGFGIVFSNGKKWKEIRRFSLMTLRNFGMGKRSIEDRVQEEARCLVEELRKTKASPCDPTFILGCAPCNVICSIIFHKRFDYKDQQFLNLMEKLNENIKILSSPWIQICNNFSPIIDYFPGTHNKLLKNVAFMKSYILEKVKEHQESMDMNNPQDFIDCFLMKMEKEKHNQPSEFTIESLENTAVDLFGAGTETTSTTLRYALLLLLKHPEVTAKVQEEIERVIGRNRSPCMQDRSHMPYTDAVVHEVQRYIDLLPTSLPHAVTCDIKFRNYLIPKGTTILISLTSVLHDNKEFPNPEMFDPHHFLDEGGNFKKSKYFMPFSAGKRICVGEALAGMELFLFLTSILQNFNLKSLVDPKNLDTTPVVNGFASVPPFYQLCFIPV
# Outline: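 P450-Glo proluciferin substrate with CYP2C9 enzyme; 10 min RT preincubation, then NADPH regeneration 1 h at 37C; luciferin detection reagent 20 min RT, luminescence in relative luminescence units.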
# [11] = molecular target: Retinoic acid receptor RXR-alpha (Homo sapiens) (UniProt P19793); assay: qHTS assay to identify small molecule agonists of the RXR signaling pathway (AID 1159527; calls by dose curve; note: nearly all actives have a fitted effect of over 35% in size)
# Chain of Retinoic acid receptor RXR-alpha (Homo sapiens) (P19793 whole entry, looked up): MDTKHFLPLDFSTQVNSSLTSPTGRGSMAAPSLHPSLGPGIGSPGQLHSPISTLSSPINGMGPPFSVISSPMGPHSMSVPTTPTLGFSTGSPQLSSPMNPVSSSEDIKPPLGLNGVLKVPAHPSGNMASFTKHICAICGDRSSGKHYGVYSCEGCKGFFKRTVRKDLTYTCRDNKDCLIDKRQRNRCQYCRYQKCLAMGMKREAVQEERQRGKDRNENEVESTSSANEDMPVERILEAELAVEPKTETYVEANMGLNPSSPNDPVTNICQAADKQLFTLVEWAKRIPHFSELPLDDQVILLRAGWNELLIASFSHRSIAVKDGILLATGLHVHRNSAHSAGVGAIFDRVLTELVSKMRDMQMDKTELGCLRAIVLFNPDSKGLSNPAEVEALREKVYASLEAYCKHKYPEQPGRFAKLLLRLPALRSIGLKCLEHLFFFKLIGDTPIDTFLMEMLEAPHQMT
# Outline: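 Compounds in DMSO were added to RXR-alpha-UAS-bla HEK 293T cells kept in 2% charcoal-stripped serum, and incubated 16 hr at 37 C with 5% CO2. Reporter signal came from a 2 hr B/G FRET substrate step.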
# [12] = qHTS assay to identify small molecule antagonists of the estrogen related receptor (ERR) signaling pathway from Tox21 library - cell viability counter screen (AID 1224834); note: nearly all actives have a fitted effect of over 30% in size; note: potency is the fitted concentration of half-maximal effect
# Outline: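 In this quantitative HTS format, ERR cells receive compounds in DMSO and are incubated for 17.5 h at 37 C. Live-cell protease activity is then detected with CellTiter-Fluor.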
# [13] = A CellTox Green Cytotoxicity Assay to monitor cytotoxicity in HepG2 cells - 24 hour (AID 1224878); note: potency is the fitted concentration of half-maximal effect; nearly all actives have a fitted effect of over 45% in size
# Outline: (§1)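 Fluorescent DNA-binding dye, 600 HepG2 cells/well, 5 h preincubation then compound in DMSO; same plates read at 0–40 h, 37 C.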
# [14] = A CellTox Green Cytotoxicity Assay to monitor cytotoxicity in HepG2 cells - 40 hour (AID 1224879); note: potency is the fitted concentration of half-maximal effect; nearly all actives have a fitted effect of over 40% in size
# Outline: as §1
# [15] = qHTS assay to identify small molecule agonists of the estrogen receptor alpha (ER-alpha) signaling pathway in the presence of an antagonist - cell viability counter screen (AID 1259386);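 note: series mostly up to about 92 µM; cells exposed to compounds for 22 h at 37 °C before the viability read; nearly all actives have a fitted effect of over 30% in size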
# Outline: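 Steps: 5-day stripped-FBS culture; seed and incubate 24hr; add ICI-182,780 (10.0nM final); pin 15-point compound titration; incubate 22hr at 37C; add CellTiter-Fluor at 21hr; read fluorescence.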
# [16] = qHTS assay to identify small molecule agonists of the TGF-beta/Smad signaling pathway - cell viability counter screen (AID 1346829); note: top concentration of the series differs between compounds; nearly all actives have a fitted effect of over 45% in size
# Outline: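 Same-well cytotoxicity: CellTiter-Glo added after the 2 hr room-temperature beta-lactamase substrate step, luminescence measured 30 min later; cells had 5 hr of compound at 37 C.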
# [17] = qHTS assay to identify small molecule agonists of the constitutive androstane receptor (CAR) signaling pathway - cell viability counter screen (AID 1224836); note: nearly all actives have a fitted effect of over 45% in size; note: potency is the fitted concentration of half-maximal effect
# Outline: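 Double-stable HepG2 hepatoma cells (hCAR plus CYP2B6-2.2kb) are treated for 23 h at 37 C with test compounds in 15-point concentration series. PK11195 at 0.75 uM final is co-added. Cell viability is quantified by CellTiter-Fluor.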
# [18] = qHTS RealTime-Glo MT Cell Viability Assay in HepG2 cells - 24 hour (AID 1224867); note: nearly all actives have a fitted effect of over 50% in size; note: potency is the fitted concentration of half-maximal effect
# Outline: (§2)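 HepG2 suspension premixed with RealTime-Glo reagents is plated at 600 cells per well and left 5 h at 37 C/5% CO2. Compounds in DMSO then go in, and bioluminescence reflecting viable cell number is recorded over 40 h.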
# [19] = qHTS RealTime-Glo MT Cell Viability Assay in HepG2 cells - 16 hour (AID 1224885); note: nearly all actives have a fitted effect of over 50% in size; note: potency is the fitted concentration of half-maximal effect
# Outline: as §2
# [20] = qHTS assay to identify small molecule antagonists of the constitutive androstane receptor (CAR) signaling pathway - cell viability counter screen (AID 1224837); note: series mostly up to about 92 µM; nearly all actives have a fitted effect of over 45% in size
# Outline: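 In quantitative HTS format, compounds at 15 concentrations were applied to HepG2 cells double-transfected with hCAR and CYP2B6-2.2kb under 50 nM CITCO stimulation; live-cell protease activity was read after 23 hr via CellTiter-Fluor.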
compound,measurement,setting,value
Cc1cc(C)c(C(=O)P(=O)(c2ccccc2)c2ccccc2)c(C)c1,Potency,[1],38.9 µM (active)
same,Potency,[2],inactive
same,Potency,[3],49 µM (active)
same,Potency,[4],inactive
same,Potency,[5],61.1 µM (active)
same,Potency,[6],54.5 µM (active)
same,Potency,[7],inactive
same,Potency,[8],9.69 µM (active)
same,Potency,[9],6.33 µM (active)
same,Potency,[10],15.9 µM (active)
CCC(C)=O,Potency,[11],inactive
OCC(c1ccc(Cl)cc1)c1ccc(Cl)cc1,Potency,[1],49 µM (active)
same,Potency,[11],inactive
same,Potency,[12],48.6 µM (active)
same,Potency,[2],inactive
same,Potency,[3],34.7 µM (active)
same,Potency,[13],38.9 µM (active)
same,Potency,[14],38.9 µM (active)
same,Potency,[4],43.6 µM (active)
same,Potency,[15],inactive
same,Potency,[7],inactive
same,outcome,[16],inactive
same,Potency,[9],0.0894 µM (active)
same,Potency,[10],12.6 µM (active)
Nc1ccc(Cl)cc1[N+](=O)[O-],Potency,[11],inactive
c1ccc2c(c1)Sc1ccccc1N2CC1CN2CCC1CC2 (configuration not stated),Potency,[1],inactive
same,Potency,[12],29.8 µM (active)
same,Potency,[2],inactive
same,Potency,[17],29.8 µM (active)
same,Potency,[18],21.3 µM (active)
same,Potency,[13],23.9 µM (active)
same,Potency,[14],19 µM (active)
same,Potency,[19],23.9 µM (active)
same,Potency,[5],11.9 µM (active)
same,Potency,[6],11.9 µM (active)
same,Potency,[15],inactive
same,Potency,[7],inactive
same,outcome,[16],inactive
same,Potency,[10],inactive
O=C(c1ccc(Cl)cc1)c1ccc(Cl)cc1,Potency,[11],inactive
Clc1ccccc1-c1ccccc1Cl,Potency,[12],inactive
same,Potency,[2],inactive
same,Potency,[17],inactive
same,Potency,[20],inactive
same,Potency,[18],inactive
same,Potency,[19],inactive
same,Potency,[5],inactive
same,Potency,[6],inactive
same,Potency,[15],inactive
same,Potency,[7],inactive
same,Potency,[9],inactive
c1ccncc1,Potency,[11],inactive
CCc1cccc(CC)c1N,Potency,[11],inactive
O=C(O)C(c1ccc(Cl)cc1)c1ccc(Cl)cc1,Potency,[11],inactive
CC(CCl)OC(C)CCl (configuration not stated),Potency,[11],inactive
C=CC(=O)OCCCC,Potency,[11],inactive
O=[N+]([O-])c1cc(C(F)(F)F)ccc1Cl,Potency,[11],inactive
